# FLuc counter: qHTS profiling assay for firefly luciferase inhibitor/activator using purifed enzyme and Km concentrations of substrates (counterscreen for miR-21 project); purified FLuc, Km substrates, luminescence inhibition; Potency, µM (top dose mostly 57.5 µM), without a hit: at the top dose activity change, negative = inhibition, actives largely listed as inhibitors; Luciferin 4-monooxygenase (Photinus pyralis), P08659; 6.9% of 360,000 active;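 further: plate controls were vehicle for no effect and reference inhibitor for full effect; nearly all actives have a fitted effect of over 55% in size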
# Target sequence (P08659 whole entry, looked up): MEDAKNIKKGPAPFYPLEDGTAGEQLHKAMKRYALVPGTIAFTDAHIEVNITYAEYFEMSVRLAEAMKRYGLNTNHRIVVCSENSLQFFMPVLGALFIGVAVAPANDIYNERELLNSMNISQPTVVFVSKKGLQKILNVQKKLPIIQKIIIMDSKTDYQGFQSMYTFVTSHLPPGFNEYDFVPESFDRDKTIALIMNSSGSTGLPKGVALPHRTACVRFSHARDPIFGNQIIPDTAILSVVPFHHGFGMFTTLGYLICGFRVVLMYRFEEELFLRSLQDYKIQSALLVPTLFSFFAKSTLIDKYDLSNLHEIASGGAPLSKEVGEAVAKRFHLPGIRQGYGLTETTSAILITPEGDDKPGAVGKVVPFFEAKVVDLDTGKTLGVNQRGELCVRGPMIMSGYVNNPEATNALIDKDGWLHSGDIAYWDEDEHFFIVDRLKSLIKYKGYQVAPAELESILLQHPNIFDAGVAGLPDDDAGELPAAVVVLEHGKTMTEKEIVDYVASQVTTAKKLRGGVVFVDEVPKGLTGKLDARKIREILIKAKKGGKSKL
#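 Biochemical qHTS of compounds, final roughly 60 µM downward over six points, against 10 nM purified firefly luciferase using Km concentrations of substrates (10 uM D-luciferin, 10 uM ATP) in Tris acetate pH 7.5 buffer; luminescence output.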
# ELG1 genotox: qHTS screen for small molecules that induce genotoxicity in human embryonic kidney (HEK293T) cells expressing luciferase-tagged ELG1; HEK293T ELG1-luciferase reporter, luminescence, 16 h; Potency, µM (series often up to 46 µM), for the others: top-dose activity change, positive = activation, hits mostly activators; AID 504466, 2011; 1.3% of 330,000 active; further: % of control where 0% means no effect; nearly all actives have a fitted effect of over 60% in size
#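 Luminescence read-out: rising ELG1-luciferase signal, reflecting elevated ELG1 protein under genetic stress, flags genotoxic compounds. Cells were treated for 16 hr at 37 °C before ONE-Glo detection.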
# NPC1 promoter act: qHTS Assay for NPC1 Promoter Activators. Huh7 NPC1 promoter luciferase reporter, 24 h. Potency, µM (top dose mostly 9.22 µM), for the others: top-dose activation, actives largely listed as activators. 2.4% of 320,000 active. AID 485313, 2010; further: % of control where 0% means no effect; nearly all actives have a fitted effect of over 60% in size
#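 Compounds in DMSO were transferred onto Huh7 NPC1-luciferase reporter cells pre-incubated 2 h; after 24 h at 37 °C, Amplite reagent was dispensed and luminescence recorded 10 min later.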
# Luc counter: Counterscreen for Luciferase (Kinase-Glo TM) Inhibition | Luciferin 4-monooxygenase (Photuris pensylvanica), Q27757 | Potency, µM (series often up to 38.3 µM), without a hit: top-dose activity change, negative = inhibition, hits mostly inhibitors | 0.28% of 200,000 active | Kinase-Glo luciferase, ATP luminescence, 8 min | AID 1379, 2008; further: on the % scale 0 is the no-effect control and ±100 the full control effect; nearly all actives have a fitted effect of over 60% in size
#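 Inhibition of Kinase-Glo luciferase light generation was assessed at 10 uM ATP in pH 7.2 imidazole buffer, with luminescence measured after eight minutes at ambient temperature.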
# Rab9 prom act: qHTS Assay for Rab9 Promoter Activators | Huh7 Rab9 promoter-luciferase reporter, luminescence, 24 h | Potency, µM (titrated, usually from 9.22 µM), for inactives: at the top dose activation, negative = inhibition, hits mostly activators | 2.8% of 320,000 active | AID 485297, 2010; further: % of control where 0% means no effect; nearly all actives have a fitted effect of over 60% in size
#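 Stable Rab9-luc Huh7, 1500 cells/well, 2 h settle; cmpd in DMSO, 24 h, 37 °C/5% CO2; luciferase reagent 10 min RT; luminescence.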
# SMN2 splice up: qHTS Assay for Enhancers of SMN2 Splice Variant Expression. HEK293 SMN2-luciferase splicing reporter, luminescence, 30-36 h. Potency, µM (top dose mostly 46.1 µM), without a hit: top-dose activity change, positive = activation, actives largely listed as activators. 2.8% of 210,000 active. AID 1458, 2008; further: % of control where 0% means no effect; nearly all actives have a fitted effect of over 55% in size
#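 qHTS luciferase splicing reporter: luminescence rises when SMN2 exon 7 is included in transfected HEK293 cells. Compound exposure lasted 30-36 h at 37C, with 4.5 mM final sodium butyrate as control, followed by a ONE-Glo read.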
# * = called active by the depositor; ? = inconclusive; . = not tested or not shown; [ ] = another dose, or the depositor's remark. Rows were chosen to be rich in hits. Some 7.3% of all compounds tested hit in one or more screens of this group. The call rests on the fitted dose curve; in most records, active means well fitted curve in the direction sought with a large enough effect; inconclusive means small, poorly fitted or top-dose-only effect, or another doubt; inactive means no such curve, though single readings can be large; an effect the other way counts as inactive or inconclusive. Potency means the concentration at half of the fitted maximal effect.
SMILES,FLuc counter,ELG1 genotox,NPC1 promoter act,Luc counter,Rab9 prom act,SMN2 splice up
CC(=O)Nc1ccc(-c2nc3ccc(NC(C)=O)cc3o2)cc1,?,?,2.5µM*,.,2µM*,.
COC(=O)c1cccc(NC(=O)c2onc3c2CCCC3)c1,0.85µM*,0.82µM*,0.4µM*,?,0.32µM*,0.79µM*
Cc1ccc(F)c(Cn2cnc3c(cnn3C(C)(C)C)c2=O)c1Cl,?,-2%,1%,.,-1%,.
C#CCn1cc(/C=N/Nc2nc3ccccc3[nH]2)c2ccccc21,19µM*,12%,-2%,4%,4%,?
CC(C)(C)C(=O)Nc1scc(-c2ccc(-c3ccccc3)cc2)c1C(=O)O,3%,-8%,2%,.,-3%,.
Oc1ccc(COc2cccc3ccccc23)c2cccnc12,-7%,.,0%,.,-9%,.
CCOc1ccccc1CNC(=O)c1cccc(NC(=O)c2nsc3ccccc23)c1,6µM*,.,.,.,.,.
CCOc1ccc(N2C(=O)CC(SCCN)C2=O)cc1 (stereo not drawn),17µM*,?,1.4µM*,-8%,2.2µM*,11µM*
Clc1ccc(-c2cn3ccccc3n2)cc1,0.67µM*,?,0.71µM*,.,0.45µM*,.
CCCCn1cc(S(=O)(=O)c2ccc(Cl)cc2)c(=O)c2cc(F)c(N3CCCC(C)C3)cc21 (stereo not drawn),-6%,.,.,.,.,.
Cc1ccccc1OCC(=O)Nc1cc(-c2cccc(Br)c2)nn1-c1ccccc1,6%,.,.,.,.,.
Cc1nc(S/C(=C/c2ccc(-c3ccc(Cl)cc3)o2)C(=O)O)n[nH]1,8.5µM*,6%,13%,0%,-1%,-36%
COc1ccc(-c2onc(C)c2C)cc1S(=O)(=O)NCC1CCN(Cc2cc(C)ccc2C)CC1,-2%,.,.,.,.,.
O=[N+]([O-])c1ccc2nc(-c3ccccc3)[nH]c2c1,5.4µM*,?,2.8µM*,-24%,2.5µM*,7.1µM*
Cc1cc2oc(C(=O)Nc3cccc(-c4nc5ccccc5o4)c3)c(C)c2cc1C,2%,.,.,.,.,.
COc1ccc(CN2C(=O)c3ccccc3C2OC)cc1 (stereo not drawn),-3%,4%,5%,.,5%,.
CCCc1nn(C)c(C(=O)Nc2ccccc2)c1Cl,7.6µM*,?,3.5µM*,-5%,1.1µM*,-29%
Cc1ccc(NS(=O)(=O)c2cccc(C(=O)N/N=C/c3ccc4c(c3)OCCO4)c2)c(C)c1,11µM*,-1%,-2%,3%,1%,-35%
Cc1cc(C)c(NC(=O)CCCn2c(C)c3cnn(-c4ccccc4)c(=O)c3c2C)c(C)c1,-10%,.,.,.,.,-19%
Cc1cccc(CNC(=O)C2CCN(S(=O)(=O)c3ccc4c(c3)CCCN4C(=O)C3CCC3)CC2)c1,4%,.,.,.,.,.
CC(C)c1ccc(C2NC(=O)c3ccccc3O2)cc1 (stereo not drawn),9.5µM*,?,4%,.,15%,.
Cc1ccc2nc(-c3cc(NC(=O)c4ccc5c(c4)OCCO5)ccc3Cl)oc2c1,?,.,.,.,.,6%
O=c1cc(Cl)[nH]c(=O)n1CCNc1ncc(C(F)(F)F)cc1Cl,13µM*,13%,?,7%,3.2µM*,?
CC(C)(C)CC(=O)NCC(c1ccc2c(c1)OCO2)N1CCN(c2ccccc2)CC1 (stereo not drawn),5%,.,.,.,.,.
O=C(Nc1ccc2c(c1)OCO2)c1ccc2nc[nH]c2c1,21µM*,16µM*,?,-7%,3.5µM*,?
SMILES,FLuc counter,ELG1 genotox,NPC1 promoter act,Luc counter,Rab9 prom act,SMN2 splice up
Oc1ccccc1/C=N/c1c(-c2ccco2)nc2ccccn12,27µM*,?,?,?,?,3%
CCOC(=O)c1cc(-c2ccc(F)cc2)n(CCC(=O)NC2CCC(C)CC2)c1C (stereo not drawn),-7%,.,.,.,.,.
O=C1C2C3C=CC(C4CC34)C2C(=O)N1/N=C/c1c[nH]c2ccccc12 (stereo not drawn),1.9µM*,17%,4µM*,.,2µM*,.
CN(C)c1cc2c(cc1NC(=O)c1ccc(F)cc1)n(C)c(=O)n2C,-6%,.,.,.,.,6%
CCOC(=O)c1ccc(-c2ccc3[nH]c4ccccc4c(=O)c3c2)cc1F,0.54µM*,?,?,.,-3%,.
Cc1ccc(-c2csc(N=C(N)N)n2)c(C)c1,?,5%,12%,.,13%,.
Cc1ccccc1NC(=O)c1ccc2c(c1)N(C)CCS2,11µM*,?,?,.,?,.
Cc1ccc(C(=O)N2c3ccccc3CC2C)o1 (stereo not drawn),7.6µM*,?,2µM*,11µM*,1µM*,16µM*
CCc1cccc(NC(=O)Cn2c(=O)n(Cc3ccccc3)c(=O)c3c2c2cc(OC)ccc2n3C)c1,-3%,.,.,.,.,.
[N-]=[N+]=NC[C@@H]1O[C@@H](n2cnc3c(N)ncnc32)[C@@H]2O[C@@H]21,.,.,.,-2%[7.66 µM],.,-4%[9.22 µM]
Clc1nc(-c2cccnc2)nc2scc(-c3ccccc3)c12,12µM*,?,?,-3%,28%,15%
Clc1cccc(Cl)c1-c1noc(-c2ccno2)n1,0%,3%,-3%,.,-1%,.
COc1ccc(NC(=O)Nc2cc(C(C)(C)C)on2)cc1OC,2%,-9%,-3%,.,-8%,.
O=C(COc1ccccc1[N+](=O)[O-])Nc1cccnc1,?,?,29%,.,?,.
Cc1ccc(Cl)cc1N1CCN(C(=O)c2ccc3c(c2)N(Cc2ccc(F)cc2)CCS3)CC1,3%,.,.,.,.,-1%
CCN(CC)S(=O)(=O)c1ccc2c(c1)nc(CCC(=O)Nc1ccc(N3CCOCC3)cc1)n2C,17µM*,-1%,0%,-1%,1%,9%
C/C(=N/NC(=O)c1ccc(Cl)s1)c1cccnc1,0%,11%,7%,.,3%,.
CCc1ccccc1NC(=O)c1cccc(NC(=O)/C=C/c2ccco2)c1,3µM*,-2%,1%,2%,?,11%
O=C(Nc1sc2c(c1C(=O)O)CCCCC2)c1ccco1,4.3µM*,?,2.8µM*,-1%,?,11µM*
Nc1ccc2nc3c(=O)n(C4CCCCC4)c(=O)[nH]c3nc2c1,12µM*,?,?,.,?,.
CCOC(=O)c1c(C)[nH]c(C)c1S(=O)(=O)N1CCN(c2ccccc2OC)CC1,-9%,.,.,.,.,.

# Assay outcomes from PubChem BioAssay.
